Assay results published in PubChem BioAssay (EPA / NIEHS).
Records with an inconclusive call do not appear. The source made the active and inactive calls. How the source made its calls, unless noted: active means hit-call score of the fitted dose curve at least 0.9, where 1 is the maximum; inactive means score below 0.9.

Assays:
[1] = read-out: NAD(P)H dehydrogenase [quinone] 1 (NQO1), NQO1 (gene 1728); assay: LTEA_HepaRG_NQO1: Life Technologies and Expression Analysis (LTEA) Assay for NAD(P)H dehydrogenase [quinone] 1 (NQO1) using HepaRG (AID 2283526); details: mRNA level, 48 h; actives raise or lower the signal
How it was run: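 Human HepaRG hepatic cells received chemicals for 48 h in serum-free induction medium with 0.5% DMSO, up to 100 uM. Expression was assessed by TaqMan qRT-PCR against housekeeping controls and fitted bidirectionally against DMSO.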

[2] = read-out: Nuclear factor erythroid 2-related factor 2 (Homo sapiens) (UniProt Q16236); assay: LTEA_HepaRG_NFE2L2: Life Technologies and Expression Analysis (LTEA) Assay for Nuclear factor erythroid 2-related factor 2 (NFE2L2) Transcription Factor using HepaRG (AID 2283527); details: mRNA level, 48 h; actives raise or lower the signal
How it was run: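 Transcript level of NFE2L2 is the read-out, measured by microfluidic TaqMan qRT-PCR and normalized to three housekeeping genes. Human HepaRG cultures received test chemical for 48 h at up to 100 uM in half-log steps. Gain or loss of signal is fitted relative to 0.5% DMSO.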

[3] = read-out: succinate dehydrogenase complex iron sulfur subunit B (SDHB), SDHB (gene 6390); assay: LTEA_HepaRG_SDHB: Life Technologies and Expression Analysis (LTEA) Assay for succinate dehydrogenase complex iron sulfur subunit B (SDHB) using HepaRG (AID 2283528); details: mRNA level, 48 h; actives raise or lower the signal
How it was run: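 Readout is SDHB transcript level by qRT-PCR, normalised to three housekeeping genes and fitted bidirectionally against 0.5% DMSO vehicle. Human HepaRG cells were treated for 48 h at up to 100 uM.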

[4] = read-out: Signal transducer and activator of transcription 3 (Homo sapiens) (UniProt P40763); assay: LTEA_HepaRG_STAT3: Life Technologies and Expression Analysis (LTEA) Assay for Signal transducer and activator of transcription (STAT3) using HepaRG (AID 2283529); details: mRNA level, 48 h; actives raise or lower the signal
How it was run: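 Read-out is STAT3 mRNA level by qRT-PCR, normalized to three housekeeping genes, in human HepaRG liver cells treated for 48 h. Concentrations ran from 100 uM downward in half-log steps; curves were fitted for gain or loss relative to 0.5% DMSO.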

[5] = read-out: solute carrier (SLCO1B1), SLCO1B1 (gene 10599); assay: LTEA_HepaRG_SLCO1B1: Life Technologies and Expression Analysis (LTEA) Assay for solute carrier (SLCO1B1) using HepaRG (AID 2283530); details: mRNA level, 48 h; actives raise or lower the signal
How it was run: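 SLCO1B1 transcript levels were quantified by TaqMan qRT-PCR using three housekeeping genes for normalization. This followed 48 h chemical exposure (100 uM top, half-log, 8 points, 0.5% DMSO) of HepaRG liver cells, with gain or loss fitted relative to DMSO.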

[6] = read-out: sulfotransferase 2A1 (SULT2A1), SULT2A1 (gene 6822); assay: LTEA_HepaRG_SULT2A1: Life Technologies and Expression Analysis (LTEA) Assay for sulfotransferase 2A1 (SULT2A1) using HepaRG (AID 2283531); details: mRNA level, 48 h; actives raise or lower the signal
How it was run: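 Expression change of SULT2A1, by qRT-PCR with three housekeeping-gene normalization, was scored bidirectionally versus DMSO. Cells: differentiated HepaRG, dosed in duplicate for 48 h across 8 points, highest 100 µM, half-log dilution, 0.5% DMSO.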

[7] = read-out: Transforming Growth Factor (TGFA), TGFA (gene 7039); assay: LTEA_HepaRG_TGFA: Life Technologies and Expression Analysis (LTEA) Assay for Transforming Growth Factor (TGFA) using HepaRG (AID 2283532); details: mRNA level, 48 h; actives raise or lower the signal
How it was run: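 HepaRG (human liver line), 48 h exposure, 8 conc. half-log down from 100 uM, 0.5% DMSO vehicle, duplicates; serum-free induction medium. TGFA mRNA by TaqMan qRT-PCR, ACTB/GAPDH/POLR2A normalization; gain/loss fit vs DMSO.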

[8] = read-out: Transforming Growth Factor (TGFB1), TGFB1 (gene 7040); assay: LTEA_HepaRG_TGFB1: Life Technologies and Expression Analysis (LTEA) Assay for Transforming Growth Factor (TGFB1) Transporter using HepaRG (AID 2283533); details: mRNA level, 48 h; actives raise or lower the signal
How it was run: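 TGFB1 transcript measured by qRT-PCR with normalisation to three housekeeping genes (ACTB, GAPDH, POLR2A); human HepaRG line treated in duplicate for 48 hr with an 8-point series topping at 100 uM, 0.5% DMSO vehicle, bidirectionally fitted.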

TIMP1, TIMP1 (gene 7076) = assay: LTEA_HepaRG_TIMP1: Life Technologies and Expression Analysis (LTEA) Assay for TIMP1 using HepaRG (AID 2283534); details: mRNA level, 48 h; actives raise or lower the signal
How it was run: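 Bidirectional change in TIMP1 transcript versus 0.5% DMSO, measured by TaqMan qRT-PCR with three housekeeping genes for normalization. HepaRG human liver cells dosed 48 h in duplicate, top concentration 100 uM with half-log dilutions.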

[9] = read-out: Thyroid Hormone Responsive (THRSP), THRSP (gene 7069); assay: LTEA_HepaRG_THRSP: Life Technologies and Expression Analysis (LTEA) Assay for Thyroid Hormone Responsive (THRSP) using HepaRG (AID 2283536); details: mRNA level, 48 h; actives raise or lower the signal
How it was run: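 mRNA induction or loss relative to 0.5% DMSO vehicle was fitted bidirectionally across an eight-point curve whose highest exposure was 100 uM. Human HepaRG liver cells received chemicals in duplicate over 48 h before RNA extraction.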

[10] = read-out: Cellular tumor antigen p53 (Homo sapiens) (UniProt P04637); assay: LTEA_HepaRG_TP53: Life Technologies and Expression Analysis (LTEA) Assay for Tumor Protein P53 (TP53) using HepaRG (AID 2283537); details: mRNA level, 48 h; actives raise or lower the signal
How it was run: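 Read-out is TP53 transcript level by microfluidic qRT-PCR, normalised to three housekeeping genes and fitted bidirectionally against DMSO. Human HepaRG cells received compounds for 48 h, highest concentration 100 uM.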

[11] = read-out: UDP glucuronosyltransferase (UGT1A6), UGT1A6 (gene 54578); assay: LTEA_HepaRG_UGT1A6: Life Technologies and Expression Analysis (LTEA) Assay for UDP glucuronosyltransferase (UGT1A6) using HepaRG (AID 2283539); details: mRNA level, 48 h; actives raise or lower the signal
How it was run: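 Expression was quantified by TaqMan qRT-PCR on Fluidigm arrays with ACTB/GAPDH/POLR2A normalization and bidirectional fitting against 0.5% DMSO. HepaRG cells (~100,000/well) were treated in duplicate for 48 h at eight half-log concentrations up to 100 uM in serum-free induction medium.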

[12] = read-out: X-box binding protein 1 (XBP1), XBP1 (gene 7494); assay: LTEA_HepaRG_XBP1: Life Technologies and Expression Analysis (LTEA) Assay for X-box binding protein 1 (XBP1) using HepaRG (AID 2283540); details: mRNA level, 48 h; actives raise or lower the signal
How it was run: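 XBP1 transcript by qRT-PCR (housekeeping-normalized: ACTB, GAPDH, POLR2A) after 48 h chemical treatment of HepaRG cells, 8-point half-log series topping at 100 uM, vehicle 0.5% DMSO. Gain and loss of signal fitted relative to DMSO.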

[13] = LTEA_HepaRG_LDH_cytotoxicity: Cytotoxicity Assessment in the Life Technologies and Expression Analysis (LTEA) Assay (AID 2283563; active means hit-call score of the fitted dose curve at least 0.9, where 1 is the maximum;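 on AC50: LDH activity released into spent culture medium as a marker of cell death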)
How it was run: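 LDH release into culture medium read after 48 h chemical treatment of HepaRG cells. Duplicate wells, eight-point half-log series topping at 100 uM, 0.5% DMSO vehicle and baseline.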

[14] = ATG_XTT_Cytotoxicity: Cytotoxicity Assessment in the Attagene TRANS-FACTORIAL HepG2 Assay (AID 2283584; active means hit-call score of the fitted dose curve at least 0.9, where 1 is the maximum)
How it was run: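 Viability endpoint from XTT after 24 h chemical exposure of reporter-transfected human HepG2 liver cells; signal loss fitted relative to DMSO negative control.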

[15] = TOX21_p53_BLA_p2_viability: Viability Assessment in the Tox21 HCT-116 p53 Agonism Beta-lactamase Assay, Phase 2 (AID 2283591; active means hit-call score of the fitted dose curve at least 0.9, where 1 is the maximum;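 further: compound exposure lasted 16 h at 37 °C; actives lower the ATP signal meaning cytotoxicity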)
How it was run: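 Cytotoxicity readout: CellTiter-Glo ATP luminescence, 30 min at room temperature, after the beta-lactamase read. Cells were HCT116 exposed 16 h at 37C to compounds pin-transferred at 217-fold dilution from DMSO stocks.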

[16] = molecular target: Cellular tumor antigen p53 (Homo sapiens) (UniProt P04637); assay: TOX21_p53_BLA_p2_ratio: Tox21 HCT-116 p53 Agonism Beta-lactamase Assay, Ratio, Phase 2 (AID 2283592; active means hit-call score of the fitted dose curve at least 0.9, where 1 is the maximum)
Cellular tumor antigen p53 (Homo sapiens), sequence (P04637 whole entry, looked up): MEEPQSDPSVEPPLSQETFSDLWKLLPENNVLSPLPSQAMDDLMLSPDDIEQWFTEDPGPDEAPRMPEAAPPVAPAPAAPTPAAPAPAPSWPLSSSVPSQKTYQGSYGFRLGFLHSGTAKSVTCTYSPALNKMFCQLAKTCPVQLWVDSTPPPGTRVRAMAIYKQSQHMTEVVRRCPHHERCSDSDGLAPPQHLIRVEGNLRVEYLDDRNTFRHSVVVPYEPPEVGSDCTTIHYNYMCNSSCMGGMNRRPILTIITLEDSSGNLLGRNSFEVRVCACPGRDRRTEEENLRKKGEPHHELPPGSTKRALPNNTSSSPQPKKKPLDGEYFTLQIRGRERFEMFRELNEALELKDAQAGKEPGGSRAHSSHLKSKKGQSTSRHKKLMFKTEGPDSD
How it was run: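 Gain-of-signal p53 agonism was scored from the beta-lactamase FRET ratio (460/530 nm, 405 nm excitation) in HCT116 cells treated 16 h at 37C, 5% CO2, with DMSO serving as negative control and baseline.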

[17] = TOX21_p53_BLA_p3_viability: Viability Assessment in the Tox21 HCT-116 p53 Agonism Beta-lactamase Assay, Phase 3 (AID 2283593; active means hit-call score of the fitted dose curve at least 0.9, where 1 is the maximum;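 further: cells exposed to compound for 16 h before reading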)
How it was run: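 Cellular ATP was quantified by CellTiter-Glo luminescence, read after 30 min at room temperature. Beforehand, HCT116 cells (4000/well) received compound 5 h post-seeding, 217-fold diluted from DMSO, then incubated 16 h at 37C.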

Measured: AC50

Nuclear factor erythroid 2-related factor 2 (Homo sapiens), sequence (Q16236 whole entry, looked up): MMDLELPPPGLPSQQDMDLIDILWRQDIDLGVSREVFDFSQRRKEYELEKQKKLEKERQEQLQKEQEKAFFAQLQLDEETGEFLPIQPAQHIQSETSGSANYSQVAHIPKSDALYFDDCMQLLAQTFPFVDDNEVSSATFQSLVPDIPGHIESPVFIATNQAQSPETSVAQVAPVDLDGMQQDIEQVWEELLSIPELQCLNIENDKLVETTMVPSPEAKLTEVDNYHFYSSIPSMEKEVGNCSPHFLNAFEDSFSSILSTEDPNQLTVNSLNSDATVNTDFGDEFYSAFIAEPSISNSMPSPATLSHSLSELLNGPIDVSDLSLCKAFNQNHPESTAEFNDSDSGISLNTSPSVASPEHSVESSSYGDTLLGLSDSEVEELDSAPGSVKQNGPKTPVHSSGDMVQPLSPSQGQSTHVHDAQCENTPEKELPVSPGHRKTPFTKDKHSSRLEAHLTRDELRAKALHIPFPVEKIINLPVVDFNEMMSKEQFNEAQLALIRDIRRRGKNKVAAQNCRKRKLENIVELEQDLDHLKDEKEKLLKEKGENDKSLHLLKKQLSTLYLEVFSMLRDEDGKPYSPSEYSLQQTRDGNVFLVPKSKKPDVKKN
Signal transducer and activator of transcription 3 (Homo sapiens), sequence (P40763 whole entry, looked up): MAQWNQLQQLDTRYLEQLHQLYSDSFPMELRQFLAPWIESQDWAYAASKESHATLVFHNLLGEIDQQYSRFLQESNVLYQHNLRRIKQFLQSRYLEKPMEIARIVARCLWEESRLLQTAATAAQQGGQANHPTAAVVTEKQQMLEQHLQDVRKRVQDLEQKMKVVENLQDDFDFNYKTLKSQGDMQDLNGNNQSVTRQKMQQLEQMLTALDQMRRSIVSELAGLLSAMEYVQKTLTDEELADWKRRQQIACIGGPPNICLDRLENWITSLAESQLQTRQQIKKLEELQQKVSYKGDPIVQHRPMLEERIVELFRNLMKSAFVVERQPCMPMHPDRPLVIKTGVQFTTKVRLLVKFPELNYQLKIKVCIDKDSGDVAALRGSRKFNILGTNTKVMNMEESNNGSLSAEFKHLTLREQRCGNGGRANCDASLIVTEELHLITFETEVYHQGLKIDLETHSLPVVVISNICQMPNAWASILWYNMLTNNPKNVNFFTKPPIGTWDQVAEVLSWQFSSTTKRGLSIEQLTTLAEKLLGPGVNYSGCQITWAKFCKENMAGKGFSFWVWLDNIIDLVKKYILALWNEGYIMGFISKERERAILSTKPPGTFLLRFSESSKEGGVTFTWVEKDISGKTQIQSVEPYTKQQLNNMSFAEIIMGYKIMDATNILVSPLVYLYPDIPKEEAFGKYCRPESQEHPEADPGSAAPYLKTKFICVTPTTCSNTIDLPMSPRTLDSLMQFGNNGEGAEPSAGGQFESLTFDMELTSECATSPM

CCCC1COC(Cn2cncn2)(c2ccc(Cl)cc2Cl)O1 (centres undefined)
active: [1] 50 µM | [2] 83.6 µM | [5] 62.8 µM | [6] 59 µM | [7] 50 µM | [8] 27.3 µM | [9] 7.44 µM | [10] 34.3 µM | [11] 59.5 µM | [13] 32 µM
inactive: [3] | [4] | TIMP1, TIMP1 (gene 7076) | [12] | [14] | [15] | [16] | [17]

COc1ccc(C(c2ccc(OC)cc2)C(Cl)(Cl)Cl)cc1
active: [2] 12.7 µM | [3] 33.2 µM | [9] 81.7 µM | [10] 66.7 µM | [11] 79.2 µM | [13] 83.4 µM
inactive: all other assays above

CCOP(=S)(OCC)SCn1c(=O)oc2cc(Cl)ccc21
not listed: [15] | [17]
inactive: all other assays above

CC(Oc1ccc(Cl)cc1Cl)C(=O)O (centres undefined)
not listed: [14]
inactive: all other assays above

CCON=C(CC)C1=C(O)CC(c2c(C)cc(C)cc2C)CC1=O (centres undefined)
active: [9] 50 µM
not listed: [14]
inactive: all other assays above

COc1cnc(OC)n2nc(NS(=O)(=O)c3c(OCC(F)F)cccc3C(F)(F)F)nc12
active: [9] 50 µM
inactive: all other assays above
